A selection: hits, their analogues and other compounds. The true share with any hit is near 2.8%.
PAFAH2 FP inh = PAFAH2 enzyme inhibitors, primary screen, biochemical, fluorescence polarization, human; Platelet-activating factor acetylhydrolase 2, cytoplasmic (Homo sapiens), Q99487; recombinant PAFAH2, FP-rhodamine activity probe; inhibition, % at 3.39 µM; actives 0.99% (n = 340,000);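 active = inhibition above the mean over all tested compounds plus 3 SD, cut at about 30% in these data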;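 also: inhibitors block probe labeling of enzyme so polarization drops; 0% = enzyme with DMSO and 100% = wells lacking PAFAH2 protein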
Fam108B inh = mouse Fam108B serine hydrolase inhibitors, primary screen, counter-screen for RBBP9 inhibitor project, biochemical, fluorescence polarization. inhibition, % at 9.51 µM. AID 1947, 2009. actives 0.33% (n = 300,000). recombinant Fam108B, FP-Rh probe fluorescence polarization;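 active = inhibition above the screen mean inhibition plus 3 SD, computed separately per campaign, cut at about 18% in these data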;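 also: inhibitors lower polarization as less probe binds the enzyme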
PAFAH1B3 FP inh = PAFAH1B3 enzyme inhibitors, primary screen, biochemical, fluorescence polarization, human; actives 0.28% (n = 340,000); recombinant PAFAH1B3, FP-rhodamine probe; inhibition, % at 3.39 µM; Platelet-activating factor acetylhydrolase IB subunit alpha1 (Homo sapiens), Q15102;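 active = inhibition above the screen-wide average of all tested compounds plus 3 SD, cut at about 25% in these data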;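 also: 0% = enzyme with DMSO only and 100% = wells lacking PAFAH1B3 protein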
Target sequence (Q15102 whole entry, looked up): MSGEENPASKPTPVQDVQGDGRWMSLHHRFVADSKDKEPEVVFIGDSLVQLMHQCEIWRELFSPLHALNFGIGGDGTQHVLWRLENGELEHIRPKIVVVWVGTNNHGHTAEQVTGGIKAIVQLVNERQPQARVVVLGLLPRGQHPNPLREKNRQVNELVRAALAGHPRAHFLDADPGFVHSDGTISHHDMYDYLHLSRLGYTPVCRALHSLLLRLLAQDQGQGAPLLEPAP
pPAFAH FP inh = pPAFAH enzyme inhibitors, primary screen, biochemical, fluorescence polarization, human. recombinant pPAFAH, FP-rhodamine probe fluorescence polarization. inhibition, % at 3.39 µM. actives 1.5% (n = 330,000);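 active = inhibition above the mean inhibition across the screen plus 3 SD, cut at about 25% in these data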;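 also: inhibitors block binding of the rhodamine activity-based probe so polarization drops; 0% = enzyme with DMSO and 100% = wells lacking pPAFAH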
PAFAH1B2 FP inh = PAFAH1B2 enzyme inhibitors, primary screen, biochemical, fluorescence polarization, human; inhibition, % at 3.39 µM; actives 1.2% (n = 340,000); Platelet-activating factor acetylhydrolase IB subunit alpha2 (Homo sapiens), P68402; recombinant PAFAH1B2, FP-rhodamine activity probe;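 active = inhibition above the mean of all tested compounds plus 3 SD, cut at about 24% in these data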;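 also: 0% = enzyme with DMSO and 100% = wells lacking PAFAH1B2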
Target sequence (P68402 whole entry, looked up): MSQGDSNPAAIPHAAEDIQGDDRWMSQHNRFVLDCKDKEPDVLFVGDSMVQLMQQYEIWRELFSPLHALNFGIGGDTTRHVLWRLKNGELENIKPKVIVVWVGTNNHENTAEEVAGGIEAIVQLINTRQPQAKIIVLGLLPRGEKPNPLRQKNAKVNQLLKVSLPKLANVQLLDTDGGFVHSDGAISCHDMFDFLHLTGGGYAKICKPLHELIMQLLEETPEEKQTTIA
PME-1 inh = PME-1 inhibitors via competitive probe labeling, primary screen, biochemical, fluorescence polarization, FP-Rh probe, HTS | Protein phosphatase methylesterase 1 (Homo sapiens), Q9Y570 | recombinant PME-1 | actives 0.53% (n = 320,000) | inhibition, % at 5.9 µM;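 active = inhibition above the campaign mean of all compounds plus 3 SD, cut at about 26% in these data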;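 also: competitive labeling of PME-1 active site by serine hydrolase directed probe; 0% = PME-1 with DMSO and 100% = wells lacking PME-1 enzyme; inhibitors block probe labeling so polarization falls and inhibition rises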
PAFAH2 confirm = PAFAH2 enzyme inhibitors, confirmation, biochemical, fluorescence polarization, human | shares compounds with PAFAH2 FP inh | recombinant PAFAH2, FP-rhodamine activity probe | inhibition, % at 3.39 µM | actives 65% (n = 2,300);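 active = mean inhibition over three repeats above a set limit taken from the earlier primary screen, cut at about 30% in these data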;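 also: inhibitor blocks binding of rhodamine activity probe so polarization falls; 0% = enzyme with DMSO and 100% = wells lacking PAFAH2 protein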
An asterisk follows results filed as active; x = not tested or not shown.

SMILES	PAFAH2 FP inh	Fam108B inh	PAFAH1B3 FP inh	pPAFAH FP inh	PAFAH1B2 FP inh	PME-1 inh	PAFAH2 confirm
Cc1c(C(c2cccc(Br)c2)c2c(C)n(C)n(-c3ccccc3)c2=O)c(=O)n(-c2ccccc2)n1C	39*	4	4	1	2	2	20
Cc1ccc(C(=O)OCC(=O)Nc2ccc(F)c(Cl)c2)o1	85*	x	3	7	1	2	75*
O=C(NCc1ccc2c(c1)OCO2)c1ccc2c(c1)OCO2	1	2	-4	1	2	2	x
Cc1cc(O)c(/C=N/Nc2cccc(Cl)c2)c(=O)o1	38*	5	6	4	1	-3	30*
Cc1ccc(C(=O)OCC(=O)NC2CCCC(C)C2C)cc1S(=O)(=O)N1CCCCC1 (configuration not stated)	39*	x	9	13	4	10	16
CCN(CC)S(=O)(=O)c1ccc2c(c1)nc(CCC(=O)Nc1ccc3c(c1)OCO3)n2C	2	-1	-4	23	8	9	x
COc1ccc(N2CCN(C(=O)C3CCCN(S(=O)(=O)c4ccc(C)cc4)C3)CC2)cc1 (configuration not stated)	-6	-3	-2	-2	12	5	x
O=C(O/N=C1\CCCc2ccccc21)c1cccs1	42*	4	4	-1	4	4	-5
COc1ccccc1C(=O)Nc1ccccc1SC(=O)c1ccccc1OC	3	-9	6	4	4	0	x
O=C(COC(=O)c1cccs1)NCCC1=CCCCC1	55*	2	4	8	2	3	41*
O=c1cc(-c2ccccc2Cl)oc2cccc(O)c12	-3	1	0	8	-2	-2	x
O=C(COC(=O)c1cccc(S(=O)(=O)N2CCCCCC2)c1)Nc1ccccc1C(F)(F)F	58*	x	0	18	2	6	36*
COc1cc(/C=C/C(=O)OCC(=O)Nc2ccc(Cl)cn2)ccc1O	64*	x	7	5	4	6	66*
O=C(COC(=O)c1ccc(O)cc1)c1ccc(S(=O)(=O)N2CCCCC2)cc1	-1	x	7	9	0	0	x
Cc1cc(C)cc(N2C(=O)CC(Sc3ccccc3C(=O)O)C2=O)c1 (configuration not stated)	5	3	6	-7	0	-2	x
CC(CCc1ccccc1)NC(=O)COC(=O)c1ccc(NC(=O)CC#N)cc1 (configuration not stated)	54*	-4	-1	-17	3	-27	51*
O=C1C=C(Nc2ccccc2)C(=O)c2ccccc21	-1	3	4	3	3	7	x
C=CCOc1ccc(/C=C/C(=O)OCC(=O)NCC2CCCCC2)cc1	68*	-3	2	8	-1	3	66*
COC(=O)c1ccc(OC(=O)/C=C/c2ccco2)cc1	26	-3	6	5	6	4	x
Cc1ccc(-c2nnc(COC(=O)c3cccs3)o2)cc1	54*	0	-5	5	7	0	38*
COc1ccccc1C(=O)OCC(=O)NC12CC3CC(CC(C3)C1)C2	74*	x	9	x	2	x	82*
Cc1ccc(C(=O)OCc2nnc(-c3ccccc3)o2)o1	44*	3	-3	5	-1	4	33*
CCN(CC)S(=O)(=O)c1cc(NC(=O)COC(=O)c2ccc(NC(=O)CC#N)cc2)ccc1C	51*	-3	-21	20	-9	-2	50*
CN(C)S(=O)(=O)c1cccc(NC(=O)COC(=O)c2cccn2C)c1	36*	-3	-1	6	5	7	22
Cc1ccccc1-c1nnc(Cc2ccccc2)o1	-14	6	-3	8	4	-2	x
SMILES	PAFAH2 FP inh	Fam108B inh	PAFAH1B3 FP inh	pPAFAH FP inh	PAFAH1B2 FP inh	PME-1 inh	PAFAH2 confirm
CCn1c2ccccc2c2cc(/C=N/NC(=O)c3ccc(O)cc3)ccc21	-19	-9	-18	-6	-5	-10	x
Cc1ccc(N2C(=O)CC(Sc3ccccc3C(=O)O)C2=O)cc1 (configuration not stated)	92*	2	2	4	0	0	-8
O=C(COC(=O)c1ccc(NS(=O)(=O)c2ccc3c(c2)OCCO3)cc1)NC1CC1	64*	-2	2	9	0	-4	51*
COc1cc(Cl)c(C)cc1NC(=O)COC(=O)c1ccc(CN2CCCC2=O)cc1	43*	x	0	9	-6	-8	23
Cc1ccc(NC(=O)COC(=O)CCC2CCCC2)c(Br)c1	31*	x	6	18	2	1	14
Nc1nc(=S)c2[nH]cnc2[nH]1	6	-8	3	2	3	-4	x
O=C1C(Cl)=C(Nc2ccccc2O)C(=O)N1CCc1ccccc1	44*	-6	-14	19	6	0	37*
CCCCNC1=CC(=O)C(=O)c2ccccc21	8	3	25	4	2	3	x
O=C(NC12CC3CC(CC(C3)C1)C2)c1cncc(O)c1	38*	1	18	3	22	-1	20
CCC(CC)NC(=O)COC(=O)c1ccc(OCC(=O)Nc2ccccc2OC)c(OC)c1	60*	2	3	-1	-6	4	63*
c1ccc(COc2ncnc3c2ncn3CCCN2CCN(c3ccccn3)CC2)cc1	-5	x	8	x	1	x	x
CCCCC(=O)N/N=C/c1ccc(-c2ccc([N+](=O)[O-])cc2)o1	8	0	-2	8	3	4	x
O=C(COC(=O)c1ccc(Cl)cc1)NC1CCCCCC1	78*	x	4	9	4	-10	79*
C#CCCOC(=O)N1C2=NC(C(=O)OC)=C(C(=O)OC)[C@@H]3N(Cc4ccccc4)c4ccccc4[C@]23C[C@H]1C(=O)OC	8	1	1	3	2	4	x
Cc1nc(NC(=O)c2ccccc2)sc1C1(C)CC(c2ccc(OC(F)(F)F)cc2)=NO1 (configuration not stated)	x	-19	x	-6	x	-27	x
O=C(Nc1ccc(C(F)(F)F)cc1[N+](=O)[O-])O[C@H]1[C@H](Cc2ccccc2)NS(=O)(=O)[C@H]2C[C@@H]3C=C[C@]12O3	1	x	16	0	2	4	x
O=C(OCc1nnc(-c2ccccc2)o1)c1ccc(Cl)cc1	43*	3	1	10	4	2	37*
O=C(COC(=O)c1ccc(F)c(S(=O)(=O)N2CCOCC2)c1)Nc1ccc2c(c1)OCO2	78*	x	4	x	2	x	65*

Screening data deposited in PubChem by The Scripps Research Institute Molecular Screening Center.
